Consider 31 molecules from PubChem BioAssay (NCATS).

“And” between values parts separate entries of the source, which are not always exact repeats. Equal entries are not always repeated. Inconclusive results are not listed. Values without a mark were called inactive. The source made the active and inactive calls. Unless noted, calls come from the whole dose curve; as a rule, active = well fitted curve in the direction sought with a large enough effect; inconclusive = small, poorly fitted or top-dose-only effect, or another doubt; inactive = no such curve, though single readings can be large; an effect the other way counts as inactive or inconclusive.

Assay [1] concerns the target Calcium and integrin-binding protein 1 (Homo sapiens) (UniProt Q99828). In words: Primary qHTS for Identification of Calcium Integrin Binding Protein 1 (CIB1) Competitor (AID 1508620).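 Note: GST tagged CIB1 binding a fluorescein labelled alphaIIb integrin peptide tracer; top concentration of the series differs between compounds; % is set by controls: 0 for no effect and ±100 for the full control effect.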 As to conditions: CIB1-GST / FITC-alphaIIb peptide fluorescence polarization; series mostly up to 114 µM. In short, it runs like this:
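Fluorescence polarization competition: CIB1-GST (1 uM final) preincubated with compound 15 min at room temperature, then FITC-labeled alphaIIb peptide (100 nM final) added for another 15 min. Polarization read at Ex 480/Em 540.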
A general note: Quantitative high-throughput screening tests each substance at several concentrations.

Assay [2] is described as follows: Primary qHTS for small molecule stabilizers of the endoplasmic reticulum resident proteome: Secreted ER Calcium Modulated Protein (SERCaMP) assay (AID 1508630). Note: % is set by controls: 0 for no effect and ±100 for the full control effect. As to conditions: SH-SY5Y GLuc-SERCaMP (Gaussia luciferase released on ER calcium loss) secretion, thapsigargin, luminescence; series mostly up to 38.4 µM. Put shortly:
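The SH-SY5Y reporter protocol was run at 3 concentrations up to 38.3 uM (primary) or 11 concentrations (follow-up): 16 h compound, 100 nM thapsigargin for 4 h, then extracellular luciferase luminescence.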

The nature of assay [3]: A High-Content qHTS Against Drug Library for the Identification of Small Molecules that Inhibit DYT1 Early Onset Primary Dystonia-Associated Cell Pathology (AID 1645839; calls by dose curve; note: potency is the fitted concentration of half-maximal effect). The note with it: HEK293 Flp-In EGFP-delE TorsinA, punctate imaging, 48 h; series mostly up to 46.1 µM. In short, it runs like this: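 Induced EGFP-delE TorsinA cells are imaged after 48 h of compound treatment. Punctate fusion-protein distribution gives the %pathology value, while nuclei counts flag toxicity. Wild-type EGFP-hTOR1A cells define the normal pattern.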

For assay [4], the target named is Cytochrome P450 2C9 (Homo sapiens) (UniProt P11712). In words: Cytochrome P450 family 2 subfamily C member 9 (CYP2C9) small molecule antagonists: luciferase biochemical (cell-free) qHTS assay (AID 1645842; active = well fitted curve in the direction sought with a large enough effect in the repeat runs; an effect the other way counts as inactive or inconclusive; note: nearly all actives have a fitted effect of over 55% in size; note: potency is the fitted concentration of half-maximal effect; for activity change, negative = inhibition: % is set by controls: 0 for no effect and ±100 for the full control effect). The note with it: P450-Glo CYP2C9 enzyme assay, luciferin luminescence; series mostly up to 57.4 µM. Put shortly:
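P450-Glo CYP2C9 system: proluciferin substrate with enzyme in mix containing 0.4% BSA, 10 min at room temperature, then NADPH regeneration solution added and incubated 1 h at 37C. Detection reagent stopped reaction; luminescence read after 20 min as RLU.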

The target in assay [5] is Cytochrome P450 2D6 (Homo sapiens) (UniProt P10635). In words: Cytochrome P450 family 2 subfamily D member 6 (CYP2D6) small molecule antagonists: luciferase biochemical (cell-free) qHTS assay (AID 1645840; active = well fitted curve in the direction sought with a large enough effect in the repeat runs; an effect the other way counts as inactive or inconclusive; note: nearly all actives have a fitted effect of over 55% in size; note: potency is the fitted concentration of half-maximal effect). The note with it: P450-Glo CYP2D6 enzyme, luciferin luminescence, 1 h; series mostly up to 57.4 µM. In short, it runs like this: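 P450-Glo CYP2D6 system: proluciferin substrate converted by enzyme to luciferin, read by luminescence proportional to activity. Enzyme-substrate mix with compound 10 min at room temperature, then NADPH regeneration 1 h before detection reagent.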

Assay [6] has as its target Cytochrome P450 3A4 (Homo sapiens) (UniProt P08684). Kind of assay: Cytochrome P450 family 3 subfamily A member 4 (CYP3A4) small molecule antagonists: luciferase qHTS assay (AID 1645841; active = well fitted curve in the direction sought with a large enough effect in the repeat runs; an effect the other way counts as inactive or inconclusive; note: nearly all actives have a fitted effect of over 45% in size). As to conditions: P450-Glo CYP3A4 enzyme assay, luciferin luminescence; series mostly up to 57.4 µM. Put shortly:
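P450-Glo CYP3A4 enzyme with proluciferin substrate was preincubated with DMSO-dissolved compounds for 10 min at room temperature. NADPH regeneration solution started a 1 h reaction. Detection reagent stopped it, and luminescence was read after 20 min.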

The target in assay [7] is Papain (Carica papaya) (UniProt P00784). In words: Primary qHTS assay for inhibitors of the protease papain (AID 1645873).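 Note: papain turnover of Z-FR-AMC read as the AMC fluorescence gain over 10 min; % is set by controls: 0 for no effect and ±100 for the full control effect.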 As to conditions: papain Z-FR-AMC cleavage, AMC fluorescence; series mostly up to 49.8 µM.
Assay [8] is described as follows: Counterscreen qHTS for small molecule stabilizers of the endoplasmic reticulum resident proteome: GLuc-NoTag assay (AID 1508627).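 Note: 0% = thapsigargin alone and -100% = DMSO vehicle control.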 The note with it: Gaussia luciferase NoTag secretion counterscreen, luminescence, thapsigargin 100 nM for final 4 h; series mostly up to 76.4 µM. Put shortly: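 Secreted GLuc lacking the SERCaMP modification is measured in SH-SY5Y cells exposed to compound for 19 h and then to thapsigargin (100 nM, 4 h) to deplete ER calcium; hits retested at 11 concentrations, up to 76.6 uM.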

A short description of assay [9]: Confirmatory qHTS for small molecule stabilizers of the endoplasmic reticulum resident proteome: Secreted ER Calcium Modulated Protein (SERCaMP) assay (AID 1508628). Note: % is set by controls: 0 for no effect and ±100 for the full control effect; nearly all actives have a fitted effect of over 40% in size. The note with it: SERCaMP secreted luciferase ER calcium/proteostasis reporter; series mostly up to 76.3 µM. Put shortly: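 Reporter secretion upon ER calcium depletion (100 nM thapsigargin, 4 h, 37C) is measured as medium luminescence with coelenterazine, after 16 h compound pretreatment of SH-SY5Y-GLuc-SERCaMP cells; primary at three concentrations up to 38.3 uM, follow-up at 11 (up to 76.6 uM).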

Chain of Cytochrome P450 2C9 (Homo sapiens) (P11712 whole entry, looked up): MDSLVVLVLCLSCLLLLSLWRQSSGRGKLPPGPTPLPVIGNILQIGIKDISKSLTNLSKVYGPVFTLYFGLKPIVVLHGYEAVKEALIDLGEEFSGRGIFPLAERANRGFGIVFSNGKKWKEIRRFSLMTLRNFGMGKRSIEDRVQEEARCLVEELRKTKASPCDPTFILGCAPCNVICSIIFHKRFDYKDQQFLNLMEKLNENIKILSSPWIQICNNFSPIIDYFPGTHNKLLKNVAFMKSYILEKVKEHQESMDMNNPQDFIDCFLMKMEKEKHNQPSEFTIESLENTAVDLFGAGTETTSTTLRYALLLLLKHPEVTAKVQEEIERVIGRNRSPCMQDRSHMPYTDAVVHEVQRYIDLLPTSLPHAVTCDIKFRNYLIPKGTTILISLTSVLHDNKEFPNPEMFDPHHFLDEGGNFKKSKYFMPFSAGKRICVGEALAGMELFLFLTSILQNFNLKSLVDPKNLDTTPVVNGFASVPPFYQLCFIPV
Chain of Cytochrome P450 2D6 (Homo sapiens) (P10635 whole entry, looked up): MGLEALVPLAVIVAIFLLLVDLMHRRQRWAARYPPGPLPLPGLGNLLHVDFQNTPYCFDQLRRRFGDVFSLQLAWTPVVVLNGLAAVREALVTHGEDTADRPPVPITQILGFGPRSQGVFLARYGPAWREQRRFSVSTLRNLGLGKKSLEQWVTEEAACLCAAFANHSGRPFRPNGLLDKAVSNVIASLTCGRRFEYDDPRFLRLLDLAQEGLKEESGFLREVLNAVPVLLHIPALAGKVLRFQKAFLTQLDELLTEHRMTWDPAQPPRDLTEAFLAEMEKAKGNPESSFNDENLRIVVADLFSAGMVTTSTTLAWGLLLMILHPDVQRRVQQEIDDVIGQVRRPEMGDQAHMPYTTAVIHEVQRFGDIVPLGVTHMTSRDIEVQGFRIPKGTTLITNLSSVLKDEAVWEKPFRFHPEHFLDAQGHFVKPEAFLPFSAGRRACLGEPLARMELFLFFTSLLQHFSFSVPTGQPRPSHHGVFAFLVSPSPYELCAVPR
Chain of Cytochrome P450 3A4 (Homo sapiens) (P08684 whole entry, looked up): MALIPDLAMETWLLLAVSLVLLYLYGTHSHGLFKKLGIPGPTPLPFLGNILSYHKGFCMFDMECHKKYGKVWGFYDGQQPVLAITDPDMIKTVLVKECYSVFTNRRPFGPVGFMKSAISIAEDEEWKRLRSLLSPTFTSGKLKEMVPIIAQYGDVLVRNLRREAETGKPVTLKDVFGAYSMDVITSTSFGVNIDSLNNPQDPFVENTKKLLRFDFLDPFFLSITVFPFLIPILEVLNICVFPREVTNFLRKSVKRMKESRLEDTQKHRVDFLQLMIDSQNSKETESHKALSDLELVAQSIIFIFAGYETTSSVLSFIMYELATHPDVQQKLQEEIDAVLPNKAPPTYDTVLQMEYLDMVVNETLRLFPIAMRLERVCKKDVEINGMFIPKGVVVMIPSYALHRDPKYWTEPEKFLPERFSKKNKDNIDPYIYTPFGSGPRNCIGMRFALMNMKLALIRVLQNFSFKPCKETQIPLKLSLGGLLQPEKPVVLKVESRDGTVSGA
Chain of Calcium and integrin-binding protein 1 (Homo sapiens) (Q99828 whole entry, looked up): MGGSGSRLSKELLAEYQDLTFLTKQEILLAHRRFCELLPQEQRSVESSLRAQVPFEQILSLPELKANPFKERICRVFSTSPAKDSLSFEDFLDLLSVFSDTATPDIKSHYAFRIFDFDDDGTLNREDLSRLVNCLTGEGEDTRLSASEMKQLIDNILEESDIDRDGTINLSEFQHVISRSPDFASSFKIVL
Chain of Papain (Carica papaya) (P00784 whole entry, looked up): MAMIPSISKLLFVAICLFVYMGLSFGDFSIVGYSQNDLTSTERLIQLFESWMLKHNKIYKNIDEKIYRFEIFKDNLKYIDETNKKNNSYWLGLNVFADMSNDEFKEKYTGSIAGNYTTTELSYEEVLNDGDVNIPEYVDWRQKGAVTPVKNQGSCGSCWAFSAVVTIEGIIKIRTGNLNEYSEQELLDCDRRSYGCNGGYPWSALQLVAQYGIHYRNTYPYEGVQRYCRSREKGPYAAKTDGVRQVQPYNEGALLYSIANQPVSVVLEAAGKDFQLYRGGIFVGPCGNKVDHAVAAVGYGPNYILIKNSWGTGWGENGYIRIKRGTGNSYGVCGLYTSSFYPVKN

On to `c1ccc(-c2nc[nH]c2-c2ccccc2)cc1`, for which the Potency result in [1], in assay [2], in [3] and in [4] was “inactive” each time.

As for `CC(C)(C)NC[C@H](O)COc1cccc2c1CCCC2=O`, the Potency result in assay [1], in [2], in assay [3] and in assay [4] was “inactive” throughout.

As to `C[N+]1(CC2COC(c3ccccc3)(C3CCCCC3)O2)CCCCC1` (configuration not stated), the Potency result in assay [1], in [2], in assay [3] and in [4] was “inactive” in each case. Besides, the Potency in assay [5] was 1.55 µM (active).

Regarding `NC(N)=NN=C(/C=C/c1ccc([N+](=O)[O-])o1)/C=C/c1ccc([N+](=O)[O-])o1`, the Potency result in assay [1] and in [2] was “inactive” throughout. Besides, the Potency in assay [3] is 1 µM (active); in assay [5], 2.75 µM (active); in [4] it was 15.5 µM (active).

For `NC(=S)N/N=C/c1cccnc1`, the Potency result in [1], in assay [2], in assay [3] and in [4] was “inactive” throughout.

For `C[C@@H](O)[C@H]1C(=O)N2C(C(=O)O)=C(S[C@@H]3CN[C@H](CNS(N)(=O)=O)C3)[C@H](C)[C@H]12`, the Potency entry in assay [1], in assay [2], in assay [3] and in assay [5] was “inactive” throughout. The Potency in [4] is 11 µM (active).

For `O=S(=O)(O)c1ccc(O)cc1`, the Potency entry in assay [1], in assay [2], in assay [3], in assay [5] and in assay [4] was “inactive” each time.

Turning to `OCCOCCN1CCN(C2=Nc3ccccc3Sc3ccccc32)CC1`, the Potency entry in assay [1], in assay [2], in assay [3], in [5] and in assay [4] was “inactive” each time.

In the case of `O=C1c2cccc3c2[C@H](CCC3)CN1[C@@H]1CN2CCC1CC2`, the Potency entry in assay [1], in [2], in assay [3] and in [4] was “inactive” in each case.

As to `CCN[C@@H]1C[C@H](N)[C@@H](OC2OC(CN)=CCC2N)[C@H](O)[C@H]1O[C@H]1OC[C@](C)(O)[C@H](NC)[C@H]1O` (some centres not stated), the activity change, negative = inhibition in assay [1] is 1.28% [at 1.07 µM]; in assay [2], -24.8% [at 0.478 µM]; in [5], 2.45% [at 0.91 µM]; in [4], 10% [at 0.91 µM]. Also, the % pathology change, negative = correction in [3] was 3.5% [at 0.369 µM].

With `CN(C)CCOC(=O)C(c1ccccc1)C1(O)CCCC1` (configuration not stated), the Potency entry in [1], in [2], in assay [3] and in assay [4] was “inactive” in each case.

Turning to `CCCCC(CC)COC(=O)c1ccc(N(C)C)cc1` (configuration not stated), the Potency result in assay [1], in assay [2] and in [3] was “inactive” in each case. Further, the Potency in assay [4] was 13.8 µM (active) and 13.5 µM (active).

`CCNC(=O)/C=C/c1cccc(Br)c1`: the Potency entry in assay [1], in assay [2], in assay [3], in assay [5] and in [4] was “inactive” in each case.

With `CC(=O)Nc1ncc([N+](=O)[O-])s1`, the Potency entry in assay [1], in assay [2], in [3] and in [4] was “inactive” throughout.

For the molecule `COc1ccccc1N1CCN(CCCCNC(=O)c2ccc(-c3ccc(C(C)=O)cc3)cc2)CC1`, the Potency result in assay [1], in assay [2], in assay [3] and in [4] was “inactive” each time.

With `COc1ccc2c(c1)c1c3n2CCN(C)C3=NCC1`, the Potency result in [1], in [2], in [3] and in assay [4] was “inactive” throughout.

Regarding `OC[C@H]1O[C@@H](Oc2ccc(O)cc2)[C@H](O)[C@@H](O)[C@@H]1O`, the Potency result in [1], in assay [2], in assay [3], in assay [5] and in [4] was “inactive” each time.

Turning to `CC(=C(CCOC(=O)C(C)C)SSC(CCOC(=O)C(C)C)=C(C)N(C=O)Cc1cnc(C)nc1N)N(C=O)Cc1cnc(C)nc1N`, the Potency entry in [1], in assay [2], in [3], in [5] and in [4] was “inactive” throughout.

For the molecule `Cc1ccc(-c2ncc(Cl)cc2-c2ccc(S(C)(=O)=O)cc2)cn1`, the Potency result in assay [1], in assay [2], in assay [3] and in [4] was “inactive” in each case.

`C#C[C@]1(O)CC[C@H]2[C@@H]3CCC4=CC(=O)CC[C@@H]4[C@H]3CC[C@@]21CC`: the Potency result in [1], in assay [2], in assay [3] and in [5] was “inactive” throughout. In addition, in assay [4], the Potency is 12.3 µM (active).

Take `COc1cc(C(=O)NCc2ccc(OCCN(C)C)cc2)cc(OC)c1OC`: the Potency entry in [1], in [2], in assay [3], in assay [5] and in [4] was “inactive” each time.

On to `O=C1C(CCS(=O)c2ccccc2)C(=O)N(c2ccccc2)N1c1ccccc1` (configuration not stated), for which the Potency result in assay [1], in assay [2], in assay [3] and in assay [5] was “inactive” in each case. Further, in [4], the Potency is 3.09 µM (active).

Regarding `NCCNc1cccc2ccccc12`, the Potency entry in assay [1], in assay [2] and in [3] was “inactive” in each case. For the same molecule, the Potency in assay [5] was 7.76 µM (active); in assay [4], 24.5 µM (active).

Regarding `CC(=O)O[C@]1(C(C)=O)CC[C@H]2[C@@H]3C=C(Cl)C4=CC(=O)CC[C@]4(C)[C@H]3CC[C@@]21C`, the Potency result in assay [1], in assay [2], in assay [3] and in [5] was “inactive” in each case. In addition, the Potency in assay [4] was 8.71 µM (active).

As for `CCCCN1C[C@H](O)[C@@H](O)[C@H](O)[C@H]1CO`, the Potency result in [1], in assay [2], in assay [3], in assay [5] and in assay [4] was “inactive” throughout.

Turning to `CC1(C)OC[C@@H]2O[C@@]3(C(=O)O)OC(C)(C)O[C@H]3[C@@H]2O1`, the Potency result in [6] is “inactive”.

In the case of `O=C(O)C1(C(=O)O)CCC1.[NH2-].[NH2-].[Pt+2]`, the Potency result in assay [6] is “inactive”.

For the molecule `CC(C)(C)NC[C@H](O)COc1nsnc1N1CCOCC1`, the molecule was called inactive in [7].

On to `CCCCCCCCCCCCCCC[C@H](O)[C@@H](N)CO`, for which the Potency entry in assay [8] and in assay [9] was “inactive” throughout.

With `C=C[C@H]1CN2CC[C@H]1C[C@@H]2[C@@H](O)c1ccnc2ccc(OC)cc12`, in assay [8], the Potency result is “inactive”.

On to `C=C1c2cccc(O)c2C(O)=C2C(=O)[C@]3(O)C(O)=C(C(N)=O)C(=O)[C@@H](N(C)C)[C@@H]3[C@@H](O)[C@H]12`, for which, in assay [6], the Potency entry is “inactive”.
